Screening results: PubChem, National Center for Advancing Translational Sciences (NCATS)
Sampled rows, rich in hits. Any-hit rate of the full collection: about 19%.
TDP1 cell noCPT = qHTS for Inhibitors of human tyrosyl-DNA phosphodiesterase 1 (TDP1): qHTS in cells in absence of CPT | actives 15% (n = 420,000) | DT40 Tdp1-/- hTDP1 cells, no CPT, ATP luminescence, 48 h | Potency, µM (series often up to 46.2 µM), without a hit: at the highest dose activity change, negative = growth inhibition, actives largely listed as inhibitors; further: potency means the concentration at half of the fitted maximal effect; nearly all actives have a fitted effect of over 55% in size
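DT40 Tdp1-/-;hTDP1 cells, no CPT (DMSO vehicle only), 400 cells/well; compounds pin-transferred; ≥48 hr, 37 °C; CellTiter-Glo 30 min RT dark, luminescence read.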
HT1080NT lethal = kills 2HG-producing HT-1080-NT fibrosarcoma cells. Potency, µM (doses to about 46.1 µM), inactives show top-dose activity, negative = less viability, usual class: cytotoxic. actives 1.6% (n = 360,000). HT-1080-NT fibrosarcoma viability, CellTiter-Glo ATP luminescence, 48 h;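 further: NT is the 2HG producing partner of a matched IDH1 knockdown line; potency means the concentration at half of the fitted maximal effect; 0% = DMSO-treated cells and -100% = media-only wells without cells; nearly all actives have a fitted effect of over 55% in size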
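HT-1080-NT; 750 cells/well; 5% FBS RPMI; 48 h compound, 37 degrees C; CellTiter-Glo luminescence; curve fitting and curve-class assignment.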
IL1B secr inh = blocks inflammasome-driven IL-1 beta release. activity change, % at 57.5 µM. THP-1 LPS/ATP IL-1B secretion, AlphaLISA, 16 h; active compounds read low. actives 4.7% (n = 360,000); in the data active means activity change below about -50%; inconclusive means mostly about -30% to -49%
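THP-1 cells pretreated 1 hr with compounds (up to 57.5 uM final), then stimulated with LPS (250 ng/mL final) plus ATP (1.25 mM final); secreted IL-1B measured by AlphaLISA after 16 hr, decreased signal indicating inhibition.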
HT1080 IDH1KD tx = HT-1080 IDH1 knockdown cell toxicity (counter line). actives 2% (n = 360,000). Potency, µM (doses to about 46.1 µM), without a hit: at the top dose activity, negative = toxicity, usual class: cytotoxic. HT-1080 IDH1 knockdown viability, ATP luminescence, 48 h;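 further: potency means the concentration at half of the fitted maximal effect; 0% = DMSO wells and -100% = cell-free medium wells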
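HT-1080-IDH1KD cells (IDH1 knocked down), 750/well in RPMI with 5% FBS, treated with compound 48 h at 37 degrees C. Viability by CellTiter-Glo luminescence, normalised to DMSO and no-cell wells; concentration-response curves classed.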
DT40 TDP1 CPT = growth inhibition of DT40 Tdp1-/-;hTDP1 cells with camptothecin (screen for TDP1 inhibitors); chicken DT40 Tdp1-/-;hTDP1 cells + 20 nM CPT, ATP luminescence, 48 h; Potency, µM (highest dose often 46.2 µM), without a hit: at the highest dose activity change, negative = growth inhibition, most hits filed as inhibitors; actives 12% (n = 420,000); AID 686979; further: potency means the concentration at half of the fitted maximal effect; nearly all actives have a fitted effect of over 55% in size
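Cell growth measured by CellTiter-Glo luminescence after a minimum 48 h, 37 C compound exposure with 20 nM CPT in Tdp1-knockout DT40 cells stably expressing hTDP1, seeded 400/well; qHTS titration format.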
uPA surface inh = blocks generation of uPA at the cell surface. cell surface uPA generation assay, qHTS. Potency, µM (series often up to 38.3 µM), inactives show at the top dose activity change, negative = inhibition, usual class: inhibitors. actives 0.31% (n = 330,000); active means well fitted inhibition curve with a large enough effect; inconclusive means small, poorly fitted or top-dose-only effect; inactive means no such curve, though single readings can be large or run the other way; tested in mouse RAW 264.7 cells; further: potency means the concentration at half of the fitted maximal effect; nearly all actives have a fitted effect of over 55% in size
* = called active by the depositor; u = inconclusive; x = no result shown; [ ] = dose if it differs, or a comment. Unless noted, the call rests on the fitted dose curve; in most records, active means well fitted curve in the direction sought with a large enough effect; inconclusive means small, poorly fitted or top-dose-only effect, or another doubt; inactive means no such curve, though single readings can be large; an effect the other way counts as inactive or inconclusive. Unless noted, on the % scale 0 is the no-effect control and ±100 the full control effect.

SMILES	TDP1 cell noCPT	HT1080NT lethal	IL1B secr inh	HT1080 IDH1KD tx	DT40 TDP1 CPT	uPA surface inh
CCN(C(=O)CSc1ncccn1)c1cccc2ccccc12	u	-1.6%	-3.7	10.4%	u	0.7%
C[C@@]12C(=O)N(CC3CCCO3)CC(=O)N1[C@H]1c3cc(Cl)ccc3OC[C@@H]1[C@@H]2c1ccccc1 (stereo not given in full)	14.6µM*	-3.0%	-16.3	2.0%	23.1µM*	9.9%
Ic1ccc(Nc2nc(NCCN3CCOCC3)nc(N3CCCC3)n2)cc1	11.2µM*	x	x	x	11.2µM*	x
CC1(Cc2cc(Cl)ccc2C(F)(F)F)C(=O)Nc2cc(F)ccc21 (stereo not given)	14.6µM*	u	-10.4	u	25.9µM*	x
COc1cc(NC(=O)C2CCCCC2)c(OC)cc1NC(=O)CN1CCCCC1	16.4µM*	-10.8%	u	-0.3%	u	2.1%
COc1ccc(OC)c(CN2CCN(CC(=O)Nc3ccccc3C(=O)NC3CC3)CC2)c1	-0.5%	0.7%	-2.2	-1.3%	-7.9%	6.1%
O=C(Nc1nccs1)C1CCCN(S(=O)(=O)c2cccc3cccnc23)C1 (stereo not given)	14.6µM*	-8.1%	-13.2	-2.3%	u	-0.1%
O=C(CCCSc1ccccc1)Nc1nc(-c2ccccn2)cs1	16.4µM*	-11.5%	29.9	-8.7%	29.1µM*	-1.0%
COc1ccc(CC(=O)Nc2ccc(S(=O)(=O)N3CCCCC3)cc2)cc1OC	u	-12.8%	-4.0	-4.2%	u	-2.2%
C[C@H]1CN([C@@H](C)CO)C(=O)c2cc(Br)cnc2O[C@H]1CN(C)Cc1ccc(Oc2ccccc2)cc1	16.4µM*	u	u	u	18.4µM*	x
O=C(COc1ccccc1F)Nc1ccc(S(=O)(=O)N2CCCC2)cc1	-23.3%	10.0%	-13.8	-0.6%	u	-10.4%
CCCCCCc1ccc(N2C[C@H](CCCCC)[C@@H](CC(=O)NCc3ccc(OC)cc3)C2=O)cc1	12.6µM*	6.7%	-4.8	5.7%	u	6.5%
O=C(CSc1nnc(-c2ccc(Br)cc2)n1C1CCCCC1)N1CCCC1	23.1µM*	-10.8%	30.8	0.8%	u	-1.9%
O=[N+]([O-])/C(C=Nc1ccccc1O)=C\Nc1ccccc1O	16.4µM*	-13.6%	0.0	u	8.2µM*	u
COc1ccc(-c2nc3sc(CCNC(=O)c4ccc(C(C)(C)C)cc4)c(C)n3n2)cc1	8.2µM*	x	x	x	u	x
CCOc1ccc(-n2c(-c3ccc(Cl)cc3)c[n+]3c2SCC3)cc1	2.06µM*	-10.3%	-86.0*	23.1µM*	1.84µM*	-9.1%
N#C/C(=C\c1c(N2CCN(c3ccccc3)CC2)nc2ccccn2c1=O)C(N)=O	-18.9%	-3.0%	-7.6	11.1%	-15.7%	-10.5%
CCCc1cnc2c(c1SCC(=O)NCc1ccc(C)cc1)c(=O)n(C)c(=O)n2C	-17.1%	x	x	x	-7.7%	x
Cc1noc(C)c1COC(=O)c1ccc(F)c(S(=O)(=O)N2CCCCC2)c1	u	-8.9%	26.6	u	u	-15.5%
Cc1cc(C)nc(SCC(=O)Nc2ccc(S(=O)(=O)NCCO)cc2)n1	-16.8%	3.8%	-6.4	-4.8%	1.1%	x
O=C(C[n+]1cccc(Br)c1)c1ccc(O)c(O)c1	-18.7%	x	x	x	0.7%	x
N#CC1=C(N)C(C#N)(C#N)C(c2ccc[nH]2)C2CCCC=C12 (stereo not given)	u	-23.8%	-27.3	u	u	-21.1%
CN(C)c1ccc(/C=N/N=C2/NC(=O)/C(=C/c3ccc([N+](=O)[O-])cc3)S2)cc1	16.4µM*	-1.6%	8.5	3.3%	u	-5.8%
COc1ccc(CNS(=O)(=O)c2cc3c(cc2Cl)N(C(C)=O)CCO3)cc1	u	x	x	x	-23.5%	x
COc1ccc(CN(Cc2ccco2)c2cnc(S(C)(=O)=O)nc2C(=O)Nc2ccc(C)c(Cl)c2)cc1	-22.1%	x	x	x	u	x
SMILES	TDP1 cell noCPT	HT1080NT lethal	IL1B secr inh	HT1080 IDH1KD tx	DT40 TDP1 CPT	uPA surface inh
CCc1cc2c3c(c1)C(C)CC(C)(C)N3C(=O)/C2=C1\SC(=O)NC1=O (stereo not given)	u	0.9%	x	u	8.0%	-2.1%
O=C(Nc1ccccc1N1CCCC1)c1cccc(Cl)c1Cl	u	3.1%	16.1	5.7%	-26.1%	-4.8%
CC/C(=C/c1sc2ccccc2[n+]1CC)SC	11.6µM*	5.9%	2.8	8.0%	13µM*	-1.5%
CCOC(=O)C1CCN(S(=O)(=O)c2ccc3oc(=O)ccc3c2)CC1	-7.9%	-3.5%	u	1.4%	0.8%	-6.5%
CCC(C)[C@H]1CN=C(N)N1CCc1cc(C(F)(F)F)cc(C(F)(F)F)c1 (stereo not given in full)	4.61µM*	-1.5%	u	1.1%	3.26µM*	1.9%
COc1ccc(CC(=O)N/N=C/c2cccn2-c2ccc([N+](=O)[O-])cc2)cc1OC	14.6µM*	-0.1%	-12.9	3.8%	16.4µM*	-4.2%
Fc1ccc(-n2cc(-c3ccccc3)c3c(N4CCOCC4)ncnc32)cc1	20.6µM*	-5.9%	-5.5	7.8%	20.6µM*	7.0%
Cc1ccc(-c2cc(NC(=O)c3ccccc3Cl)on2)cc1	-14.5%	x	x	x	u	x
COc1cccc(NC2=C(Cl)C(=O)OC2OC(=O)c2ccco2)c1 (stereo not given)	14.6µM*	u	u	-23.2%	11.6µM*	-0.4%
CCCCn1c(SCc2nc3ccccc3s2)nc2ccccc2c1=O	8.2µM*	4.1%	0.0	5.1%	20.6µM*	-1.8%
COc1cc(NC(=O)Nc2ccccc2OC)c(OC)cc1NC(=O)CN1CCCCC1	u	-13.7%	-4.3	-15.3%	u	8.5%
CC[n+]1c(/C=C/Nc2ccccc2)sc2ccccc21	2.91µM*	-9.4%	-102.2*	-18.6%	5.8µM*	-10.8%
O=C(CSc1nc(-c2ccco2)cc(C(F)(F)F)n1)NCCc1ccccc1	u	-1.7%	-4.7	-18.1%	u	2.6%
CCOC(=O)c1noc2nc(C)n(CC(=O)NC(C)CC)c(=O)c12 (stereo not given)	u	x	x	x	-8.9%	x
COc1cc(C(=O)NC2CCN(C)CC2)ccc1Nc1ncc2c(n1)N(CCc1ccccc1)CCC(=O)N2C	14.6µM*	u	-4.5	u	23.1µM*	u
